# Results taken from PubChem BioAssay AID652175 (National Center for Advancing Translational Sciences (NCATS), 2013).
# Where “and” joins values, the source holds several entries; their conditions need not be identical. Equal values may be shown once. Inconclusive results are not listed. A call without a number means that no potency is given here. Calls of active or inactive are those of the source. The call rests on the fitted dose curve; in most records, active means well fitted inhibition curve with a large enough effect; inconclusive means small, poorly fitted or top-dose-only effect; inactive means no such curve, though single readings can be large or run the other way.
# Assay: qHTS Assay for Lipid Storage Modulators: S3 Assay against Probe and Analogs
# Conditions: Drosophila S3 cells, BODIPY lipid droplet fluorescence, 18-24 h, oleic acid added to induce droplets; series mostly up to 46.1 µM
# Excerpt: Storing lipids as a reservoir for energy or the anabolism of elementary metabolites is a common feature of probably all cells and is conserved from bacteria to humans. The universal cellular lipid storage organelle is the so-called lipid storage droplet (LD). Although ubiquitous, LDs share a simple structure composed of a hydrophobic core that harbors the storage lipids, which is shielded by a droplet-specific phospholipid monolayer to which proteins are attached. The current model of LD biogenesis involves an incorporation of the lipid core into the membrane leaflets of the endoplasmic reticulum (ER) followed by a subsequent budding-like maturation of a LD, which ultimately pinches off. Once released, LD volume can increase by localized lipogenesis or fusion of existing droplets. Storage lipids are re-mobilized enzymatically by lipase activity. Lipase regulation in the adipocyte is heavily studied and involves multiple components including catecholamine signaling, the LD-associated proteins Perilipin and comparative gene identification-58 (CGI-58) and at least two lipases named hormone sensitive lipase (HSL) and adipocyte triglyceride lipase (ATGL). LD regulation outside of the adipocyte is poorly understood and only few components are known. However, there is an urgent need to learn more about ectopic fat depots as mislocalized storage of lipids, for example in the liver or muscle, is an eminent health problem associated with insulin resistance or the metabolic syndrome. We developed a laser-scanning cytometer assay to enable 1,536-well screening and combined the results of the small molecules screen with an RNAi database based on lipid storage. In this assay we tested analogs of the probe against the original qHTS assay, which involved drosophila melanogaster cells (S3), to see if these small molecules could disrupt lipid storage. NIH Molecular Libraries Probe Production Centers Network [MLPCN] NIH Chemical Genomics Center [NCGC] MLPCN Grant: MH085686 Assay Submitter (PI): Mathias Beller, Max-Planck-Institut fur Biophysikalische Chemie
# qHTS was performed with embryonic Drosophila S3 cells (Bloomington Drosophila Genomics Resource Center [DGRC]). We dispensed 4 uL of cells at 1.25 x 10^6 cells/mL into LoBase Aurora COC 1,536-well plates (black walled, clear bottom) with a bottle-valve solenoid-based dispenser (Aurora) to obtain 5,000 cells/well. Triacsin C (Sigma-Aldrich T-4540), an inhibitor of long-chain fatty acyl CoA synthetase that blocks synthesis of triglycerides, was used as a positive control for lipid under-storage. A total of 23 nL of compounds dissolved in DMSO at different concentrations were transferred to the assay plates using a Kalypsys pin tool equipped with a 1,536-pin array containing 10-nL slotted pins (FP1S10, 0.457-mm diameter, 50.8 mm long; V&P Scientific). The final DMSO concentration was 0.46%. One microliter of oleic acid at 400 uM (Calbiochem, #4954) was added to induce lipid droplet formation in the cells, and the plates were lidded with stainless steel rubber gasket lined lids containing pinholes. After 18-24 h incubation at 25 0C and 95% humidity, 4 uL of the BODIPY lipid dye 493/503 (1:2000, Molecular Probes) and the Cell Tracker Red CMTPX dye (Life Technologies, # 34552) were added to the wells to stain lipid droplets and enumerate cell number, respectively. Fluorescence was detected by excitation of the fluorophores with a 488-nm laser on an Acumen Explorer (TTP Lab Tech). The total intensity in channel 1 (500-530 nm) reflected lipid droplet accumulation. Cells were detected using channel 3 (575-640 nm) with 5-um width and 100-um depth filters. The ratio of the total intensity in PMT channel 1 over total intensity of channel 3 was also calculated. Percent activity was computed relative to an internal control (100% inhibited lipid droplet deposition due to the presence of 20 uM Triacsin C), which was added to 32 wells/plate.
row,Structure (SMILES),Potency
1,Cn1c(=O)n(-c2ccc(C(C)(C)C#N)cc2)c2c3cc(-c4cnc5ccccc5c4)ccc3ncc21,1180 nM (active)
2,O=C(Nc1cccc2nn(-c3ccc(F)cc3)cc12)c1ccccn1,inactive
3,O=C(NC1CCCc2c1cnn2-c1ccc(F)cc1F)c1ccccn1 (stereo not given),23.5 nM (active) and 4.7 nM (active)
4,CCOC(=O)C1CCN(C(=O)C2(NC(=O)Nc3ccccc3Cl)CCCCC2)CC1,166 nM (active)
5,CCOc1ccc(CCNC(=O)c2cc3sccc3n2CCN2CCN(C)CC2)cc1OCC,332 nM (active)
6,CCOC(=O)C1CCN(C(=O)C(C)(C)NC(=O)Nc2ccc3sccc3c2)CC1,inactive
7,CCOc1ccc(CCNC(=O)c2cc3sccc3n2Cc2ccccc2)cc1OCC,4.2 nM (active)
8,O=C(NC1CCCc2c1cnn2CCO)c1ccccn1 (stereo not given),inactive
9,O=C(N[C@H]1CCCc2c1cnn2-c1ccc(F)cc1F)c1ccccn1,inactive
10,O=C(NC1CCCc2c1cnn2-c1ccc(F)cc1F)C1CC1 (stereo not given),inactive
11,CC(NCc1ccc2c(c1)nc(NC(=O)c1ccc(-c3cn[nH]c3)s1)n2CC(C)(C)O)C(C)(C)C (stereo not given),inactive
12,CCOC(=O)C1CCN(C(=O)C(C)(C)NC(=O)Nc2ccc(-c3ccccc3)cc2)CC1,inactive
13,CCOc1ccc(CCNC(=O)c2cc3c(s2)CCC3)cc1OCC,332 nM (active)
14,CCOc1ccc(CCNC(=O)c2ccc3ccccc3n2)cc1OCC,inactive
15,CCOc1ccc(CCNC(=O)Cc2ccccc2)cc1OCC,inactive
16,CCOC(=O)C1CCN(C(=O)C(C)(C)NC(=O)Nc2ccc(N)cc2)CC1,inactive
17,CCOC(=O)C1CCN(C(=O)C(C)(C)NC(=O)Nc2ccc(CN3CCOCC3)cc2)CC1,inactive
18,CCOc1ccc(CCNC(=O)c2cc3sccc3n2Cc2ccncc2)cc1OCC,132 nM (active)
19,CCOC(=O)C1CCN(C(=O)C(C)(C)NC(=O)Nc2ccc(OC)c(Cl)c2)CC1,inactive
20,O=C(c1cc2sccc2n1Cc1ccccc1)N(CCc1ccc(O)c(O)c1)Cc1ccccc1,inactive

row,Structure (SMILES),Potency
1,CCOc1ccc(CCNC(=O)c2cc3sccc3n2C(C)C)cc1OCC,187 nM (active)
2,CCOc1cc(F)c(CCNC(=O)c2cc3sccc3n2Cc2ccccc2)cc1OCC,3.3 nM (active)
3,CN(C)CC(=O)NC1CCCc2c1cnn2-c1ccc(F)cc1F (stereo not given),inactive
4,CC(C)(C)OC(=O)NCCOCCOCCOCCn1ncc2c1CCCC2NC(=O)c1ccccn1 (stereo not given),inactive
5,CCOc1ccc(CCNC(=O)C2CCCCC2)cc1OCC,inactive
6,CCOC(=O)C1CCN(C(=O)C(C)(C)NC(=O)Nc2ccc(C#N)cc2)CC1,inactive
7,O=C(NCCc1ccc(OCC(F)(F)F)c(OCC(F)(F)F)c1)c1cc2sccc2n1Cc1ccccc1,1320 nM (active)
8,CN(C)Cc1ccc(-c2nc3cccc4c3n2CCNC4=O)cc1,inactive
9,CCOc1ccc(CCNC(=O)c2cc3sccc3n2Cc2ccccc2)c(F)c1OCC,inactive
10,CCOc1ccc(CCN(C)C(=O)c2cc3sccc3n2Cc2ccccc2)cc1OCC,469 nM (active)
11,CCOc1ccc(CCNC(=O)c2cc3ccccc3o2)cc1OCC,inactive
12,CCOc1ccc(CCNC(=O)c2ccc3[nH]ccc3c2)cc1OCC,inactive
13,CCOc1ccc(CCNC(=O)C2=C(C)OCCO2)cc1OCC,inactive
14,O=C(O)c1cccc(-c2noc(-c3ccccc3F)n2)c1,inactive
15,COc1nc(-c2ccc3c(c2)OCO3)n(-c2ccc(NC(=O)CSc3ccccc3)cc2)n1,inactive
16,O=C(Nc1ccccc1-c1cn2c(CN3CCNCC3)csc2n1)c1cnc2ccccc2n1,inactive
17,CCn1c(C(=O)NCc2ccc(OC)c(OC)c2)cc2sccc21,inactive
18,O=C(O)CCc1ccc(NCc2cccc(Oc3ccccc3)c2)cc1,inactive
19,O=C(NC1CCCc2c1cnn2-c1ccc(F)cc1F)c1ccccc1 (stereo not given),20.9 nM (active) and 26.4 nM (active)
20,CCn1c(C(=O)NCCc2ccc(OC)cc2)cc2sccc21,inactive
